The source of these data is PubChem BioAssay AID868 (SRMLSC, 2007).

Molecules are shown by their SMILES. Out of some 190,000 compounds screened, about 3,500 (1.8%) were called active.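 How the source made its calls: active means inhibition above a set limit, 3 SD over mean compound inhibition (cut at about 8.4% in these data); inactive means the rest.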 The entries come from a sample that favours actives as a whole.

This test is described as follows: RAM signaling blockers in budding yeast – dse1pr::URA3 reporter, 5-FOA selection, primary screen (AID 868).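 Further: 0% = DMSO-only wells with no growth and 100% = 10 µM 1-NA-PP1 full growth; inhibition rescues growth on 5-FOA so higher OD means more RAM inhibition.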 The following applies: S. cerevisiae dse1pr::URA3 reporter, 5-FOA growth OD615, 2 d; at 50 µM; stronger effect = higher value.
One may read the inhibition as the drop in the measured response relative to a control, in per cent. Regarding `C=CCN(CC=C)C(=O)Nc1ccc(OCC)cc1`, the inhibition was 1.22% (inactive).

For the molecule `O=C(Nc1cccc2ccccc12)N1CCC2(CC1)OCCO2`, the inhibition was 1.87% (inactive).

Regarding `Cc1ccc(-c2cc(C(=O)N3CCC4(CC3)OCCO4)no2)cc1`, the inhibition is -1.75% (inactive).

For `CC1=CC(=Cc2sc3ccccc3[n+]2C)C=C(C)O1`, the inhibition was 0.13% (inactive).

With `CC(=O)Nc1ccccc1C(=O)OCC(=O)c1cccc2ccccc12`, the inhibition is 9.49% (active).

Take `COC(=O)N1C(c2ccccc2)C1c1ccccc1` (stereo not given): the inhibition was 0.12% (inactive).

Turning to `Cc1ccc(-c2nn(CCC#N)cc2C(=O)O)cc1C`, the inhibition is -0.13% (inactive).

Consider `O=C(NC(c1ccc(Cl)cc1)P(=O)(Oc1ccccc1)Oc1ccccc1)OCc1ccccc1` (stereo not given), for which the inhibition is 11.3% (active).

As to `CCOC(=O)C1SC2(C(F)(F)C(F)F)CC1(O)c1c(c(OC)c3occc3c1OC)O2` (stereo not given), the inhibition is 9.36% (active).

Consider `CN(C)P(=S)(Nc1ccccc1)C(Cl)(Cl)Cl` (stereo not given), for which the inhibition was 1.76% (inactive).

`O=C(Nc1cccc(OC(=O)N2CCCCC2)c1)N1CCOCC1`: the inhibition is -1.26% (inactive).

For `OCC#CC[N+]1(CC#Cc2ccccc2)CCCC1`, the inhibition was 2.58% (inactive).

As for `O=C(CCNS(=O)(=O)c1ccccc1)Nc1ccc(Cl)cc1C(=O)c1ccccc1`, the inhibition was 2.12% (inactive).

Take `CC1CCCCN1Cc1cccnc1` (stereo not given): the inhibition was 1.23% (inactive).

With `O=C(COC(=O)c1ccccc1)Nc1ccc(Cl)cc1C(=O)c1ccccc1`, the inhibition is 8.43% (active).

Turning to `NC(=O)Cn1cc(C(=O)c2ccccc2F)c2ccccc21`, the inhibition is 4.57% (inactive).

Take `Cc1ccnc(-n2c(C)cc(/C=C3\C(=O)NC(=S)N(C)C3=O)c2C)c1`: the inhibition is 1.13% (inactive).

With `COc1ccc(NC(=O)N2CCC3(CC2)OCCO3)c(OC)c1`, the inhibition is 4.37% (inactive).

For the molecule `CN1CCN(C(=S)SCC(=O)Nc2ccc(Cl)cc2C(=O)c2ccccc2)CC1`, the inhibition was -0.25% (inactive).

Consider `CC(Cc1cccs1)NCc1ccc(Cl)cc1` (stereo not given), for which the inhibition is 1.87% (inactive).
